Data reported in PubChem BioAssay AID1159580 (chemical genetic matrix, 2015).
The campaign covered roughly 5,500 compounds. About 2,000 (36%) were called active. Inconclusive results (about 18%) are left out. Rule as the data show it: active = normalized growth mostly below about 0.91 (no sharp cut-off); inconclusive = no clear call, values can overlap the other calls; inactive = mostly above about 0.92. This is one part of the list.

Assay: chemical genetic growth profiling, strain panel (AID 1159580);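 also: tested at 20 µM; growth read once vehicle control cultures reached saturation at 30 °C; 1 = growth at the plate median or of vehicle wells; lower values mean less growth of the strain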
Settings: growth OD

Measured: normalized growth

CCCNC1CCc2nc(N)sc2C1 (stereo unspecified)
inactive: S. cerevisiae deletion strains, locus YAL013W, strain DEP1, active compounds read low 1.01 | S. cerevisiae deletion strains, locus YBR021W, strain FUR4, active compounds read low 1.02 | S. cerevisiae deletion strains, locus YBR229C, strain ROT2, active compounds read low 1.01 | S. cerevisiae deletion strains, locus YCL029C, strain bik1, active compounds read low 0.997 | S. cerevisiae deletion strains, locus YDL035C, strain GPR1, active compounds read low 1.02 | S. cerevisiae deletion strains, locus YDL074C, strain BRE1, active compounds read low 1.04 | S. cerevisiae deletion strains, locus YDL101C, strain DUN1, active compounds read low 1.01 | S. cerevisiae deletion strains, locus YDL134C, strain PPH21, active compounds read low 1.01 | S. cerevisiae deletion strains, locus YDL185W, strain tfp1, active compounds read low 1.01 | S. cerevisiae deletion strains, locus YDL192W, strain arf1, active compounds read low 1 | S. cerevisiae deletion strains, locus YDR101C, strain arx1, active compounds read low 0.988 | S. cerevisiae deletion strains, locus YDR150W, strain NUM1, active compounds read low 1.01 | S. cerevisiae deletion strains, locus YDR162C, strain NBP2, active compounds read low 1.01 | S. cerevisiae deletion strains, locus YDR318W, strain mcm21, active compounds read low 1 | S. cerevisiae deletion strains, locus YDR388W, active compounds read low 0.994 | S. cerevisiae deletion strains, locus YDR502C, strain sam2, active compounds read low 0.995 | S. cerevisiae deletion strains, locus YEL061C, strain CIN8, active compounds read low 1.01 | S. cerevisiae deletion strains, locus YER110C, active compounds read low 0.99 | S. cerevisiae deletion strains, locus YER155C, strain BEM2, active compounds read low 0.983 | S. cerevisiae deletion strains, locus YER167W, strain BCK2, active compounds read low 1.01 | S. cerevisiae deletion strains, locus YGL078C, strain dbp3, active compounds read low 1.01 | S. cerevisiae deletion strains, locus YGL086W, strain mad1, active compounds read low 0.994 | S. cerevisiae deletion strains, locus YGL248W, strain PDE1, active compounds read low 1.01 | S. cerevisiae deletion strains, locus YGR078C, strain PAC10, active compounds read low 1.03 | S. cerevisiae deletion strains, locus YGR135W, strain pre9, active compounds read low 1 | S. cerevisiae deletion strains, locus YGR229C, strain SMI1, active compounds read low 1.03 | S. cerevisiae deletion strains, locus YGR252W, strain gcn5, active compounds read low 1.03 | S. cerevisiae deletion strains, locus YHR030C, strain SLT2, active compounds read low 1.01 | S. cerevisiae deletion strains, locus YHR079C, strain IRE1 (second series), active compounds read low 0.995 | S. cerevisiae deletion strains, locus YHR094C, strain hxt1, active compounds read low 1 | S. cerevisiae deletion strains, locus YHR129C, strain ARP1, active compounds read low 1.01 | S. cerevisiae deletion strains, locus YHR200W, strain rpn10, active compounds read low 1 | S. cerevisiae deletion strains, locus YIL066C, strain RNR3, active compounds read low 1.02 | S. cerevisiae deletion strains, locus YIL073C, strain SPO22, active compounds read low 1.03 | S. cerevisiae deletion strains, locus YIL125W, strain kgd1, active compounds read low 1 | S. cerevisiae deletion strains, locus YIR030C, strain dcg1, active compounds read low 0.998 | S. cerevisiae deletion strains, locus YJL095W, strain BCK1, active compounds read low 1.02 | S. cerevisiae deletion strains, locus YJL134W, strain LCB3, active compounds read low 1.01 | S. cerevisiae deletion strains, locus YJL168C, strain set2, active compounds read low 1 | S. cerevisiae deletion strains, locus YJL187C, strain SWE1 (second series), active compounds read low 1.01 | S. cerevisiae deletion strains, locus YJR043C, strain POL32, active compounds read low 1 | S. cerevisiae deletion strains, locus YJR075W, strain HOC1, active compounds read low 1 | S. cerevisiae deletion strains, locus YKL009W, strain mrt4, active compounds read low 1.02 | S. cerevisiae deletion strains, locus YKL068W, active compounds read low 1.01 | S. cerevisiae deletion strains, locus YKL085W, strain MDH1 (second series), active compounds read low 1.01 | S. cerevisiae deletion strains, locus YKL085W, strain MDH1, active compounds read low 1.01 | S. cerevisiae deletion strains, locus YKL190W, strain CNB1, active compounds read low 1.02 | S. cerevisiae deletion strains, locus YKR001C, strain vps1, active compounds read low 1.01 | S. cerevisiae deletion strains, locus YLR039C, strain RIC1, active compounds read low 1.05 | S. cerevisiae deletion strains, locus YLR058C, strain SHM2, active compounds read low 1.01 | S. cerevisiae deletion strains, locus YLR102C, strain apc9, active compounds read low 0.997 | S. cerevisiae deletion strains, locus YLR262C, strain YPT6, active compounds read low 1.06 | S. cerevisiae deletion strains, locus YLR268W, strain sec22, active compounds read low 0.992 | S. cerevisiae deletion strains, locus YLR330W, strain CHS5, active compounds read low 1.01 | S. cerevisiae deletion strains, locus YLR342W, strain FKS1 (second series), active compounds read low 1.02 | S. cerevisiae deletion strains, locus YLR371W, strain rom2, active compounds read low 1 | S. cerevisiae deletion strains, locus YLR418C, strain cdc73, active compounds read low 1.01 | S. cerevisiae deletion strains, locus YML016C, strain PPZ1, active compounds read low 1 | S. cerevisiae deletion strains, locus YML032C, strain rad52, active compounds read low 0.992 | S. cerevisiae deletion strains, locus YML124C, strain tub3, active compounds read low 1 | S. cerevisiae deletion strains, locus YMR078C, strain ctf18, active compounds read low 0.999 | S. cerevisiae deletion strains, locus YMR223W, strain ubp8, active compounds read low 1.01 | S. cerevisiae deletion strains, locus YMR263W, strain SAP30, active compounds read low 1.01 | S. cerevisiae deletion strains, locus YMR307W, strain GAS1, active compounds read low 0.995 | S. cerevisiae deletion strains, locus YNL067W, strain RPL9B, active compounds read low 1.01 | S. cerevisiae deletion strains, locus YNL128W, strain TEP1, active compounds read low 1.02 | S. cerevisiae deletion strains, locus YNL153C, strain GIM3, active compounds read low 1 | S. cerevisiae deletion strains, locus YNL233W, strain BNI4, active compounds read low 1.01 | S. cerevisiae deletion strains, locus YNL250W, strain rad50, active compounds read low 0.996 | S. cerevisiae deletion strains, locus YNL271C, strain bni1, active compounds read low 0.993 | S. cerevisiae deletion strains, locus YNL298W, strain CLA4, active compounds read low 1.03 | S. cerevisiae deletion strains, locus YNL307C, strain MCK1, active compounds read low 0.995 | S. cerevisiae deletion strains, locus YNL322C, strain KRE1, active compounds read low 1.01 | S. cerevisiae deletion strains, locus YNR052C, strain pop2, active compounds read low 1 | S. cerevisiae deletion strains, locus YOL006C, strain TOP1, active compounds read low 1.03 | S. cerevisiae deletion strains, locus YOL012C, strain htz1 1.08 | S. cerevisiae deletion strains, locus YOL147C, strain pex11, active compounds read low 0.995 | S. cerevisiae deletion strains, locus YOR061W, strain CKA2, active compounds read low 1.01 | S. cerevisiae deletion strains, locus YOR069W, strain VPS5, active compounds read low 1.01 | S. cerevisiae deletion strains, locus YOR136W, strain idh2, active compounds read low 1 | S. cerevisiae deletion strains, locus YOR144C, strain elg1, active compounds read low 1.01 | S. cerevisiae deletion strains, locus YOR184W, strain ser1, active compounds read low 1.02 | S. cerevisiae deletion strains, locus YOR316C, strain cot1, active compounds read low 1 | S. cerevisiae deletion strains, locus YPL055C, strain LGE1, active compounds read low 1.06 | S. cerevisiae deletion strains, locus YPL241C, strain CIN2, active compounds read low 1.01 | S. cerevisiae deletion strains, locus YPR119W, strain clb2, active compounds read low 1.01 | S. cerevisiae deletion strains, locus YPR141C, strain kar3, active compounds read low 0.996 | S. cerevisiae deletion strains, locus YPR163C, strain tif3, active compounds read low 0.993 | S. cerevisiae deletion strains, locus YPR167C, strain met16, active compounds read low 1.01 | S. cerevisiae deletion strains, strain wtn01, active compounds read low 0.989 | S. cerevisiae strains, strain wild type, active compounds read low 1.01
